Source: PubChem (several laboratories)
MEKK2 mut-MEK5 = MEK5 binding signal on mutant MEKK2 PB1, primary screen, biochemical, multiplex bead flow cytometry, Alexa488-MEK5. Alexa488-MEK5 binding to MEKK2 mutant. percent response, % at 10 µM. hit rate 0.35% among 290,000; in the data active = percent response above about 24%, passing the limit was not always enough
MEKK2wt PB1 HTS = modulators of MEK5 binding to wildtype MEKK2, primary screen, biochemical, multiplex bead flow cytometry, Alexa488-MEK5 | hit rate 1.1% among 290,000 | binding response (% of control), % at 10 µM | AID 1531, 2009 | Alexa488-MEK5 binding to MEKK2 WT; actives lie on both sides | Mitogen-activated protein kinase kinase kinase 2 (Homo sapiens), Q9Y2U5; in the data active = binding response below about 67% or above about 130%
CHT PAM = CHT positive allosteric modulators, primary screen, cell-based, membrane potential dye, choline EC20; AID 488977, 2010; hit rate 0.49% among 310,000; High affinity choline transporter 1 (Homo sapiens), Q9GZV3; B-score at 10 µM; CHT-expressing cells; stronger effect = higher value; LV-AA mutant CHT in HEK293 cells;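 active = initial fluorescence not abnormally high and integrated response B-score, plate-corrected, over 3 SD above library mean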
Target sequence (Q9GZV3 whole entry, looked up): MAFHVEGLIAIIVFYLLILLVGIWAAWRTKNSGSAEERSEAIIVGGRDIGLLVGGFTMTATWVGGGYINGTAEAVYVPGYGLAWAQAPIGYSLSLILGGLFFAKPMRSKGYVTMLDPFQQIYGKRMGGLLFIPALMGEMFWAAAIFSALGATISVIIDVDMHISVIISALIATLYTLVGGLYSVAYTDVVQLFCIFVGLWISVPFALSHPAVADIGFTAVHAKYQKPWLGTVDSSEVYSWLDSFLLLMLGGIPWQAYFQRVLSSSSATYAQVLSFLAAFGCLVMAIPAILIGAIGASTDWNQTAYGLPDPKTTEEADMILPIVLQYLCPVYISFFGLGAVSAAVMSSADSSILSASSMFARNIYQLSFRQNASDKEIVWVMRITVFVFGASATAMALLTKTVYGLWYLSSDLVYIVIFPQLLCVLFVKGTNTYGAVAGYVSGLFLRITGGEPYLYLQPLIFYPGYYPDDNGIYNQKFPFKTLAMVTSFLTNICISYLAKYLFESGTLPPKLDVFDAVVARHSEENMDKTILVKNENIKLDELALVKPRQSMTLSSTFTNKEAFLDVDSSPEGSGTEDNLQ
SUMO Mot1 rescue = yeast Mot1-301 growth rescue at high temperature, primary screen, SUMOylation pathway inhibitor project, S. cerevisiae, ATP luminescence, 38.5C. S. cerevisiae Mot1-301 growth rescue; percent above DMSO median, 100 means doubled. growth rescue, % at 18.8 µM. hit rate 1% among 320,000;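 active = every valid replicate shows activation above 250% relative to neutral control wells; inactive = the rest, any valid replicate at or below 250%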
MEKK3 PB1 HTS = modulators of MEKK3-MEK5 PB1 binding, primary screen, biochemical, wildtype MEKK3, multiplex bead flow cytometry, Alexa488-MEK5 | Mitogen-activated protein kinase kinase kinase 3 (Homo sapiens), Q99759 | binding response (% of control), % at 10 µM | hit rate 1.4% among 290,000 | bead-based flow cytometry, Alexa488-MEK5 binding to MEKK3; actives lie on both sides; 0 = blocked by unlabeled MEK5, 100 = vehicle;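 active = binding response more than 3 SD above or below the average of its plate-row segment, actives on both sides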;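 also: Alexa488 bead fluorescence after subtracting the streptavidin-only scavenger bead signal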
CHT inh = inhibitors of human choline transporter CHT; High affinity choline transporter 1 (Homo sapiens), Q9GZV3; CHT-expressing cells, membrane potential dye, choline response; stronger effect = lower value; B-score at 10 µM; hit rate 0.86% among 310,000;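 active = B-score over 3 SD under the library average, and starting fluorescence ratio not unusually high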;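 also: choline stimulus applied at its EC90 after an EC20 pre-addition; B-score computed on integrated fluorescence ratio after choline addition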
MEKK2wt confirm = modulators of MEK5 binding to wildtype MEKK2, confirmation, biochemical, single concentration, multiplex bead flow cytometry | hit rate 2.4% among 5,900 | Alexa488-MEK5 binding to MEKK2 WT; actives lie on both sides | shares compounds with MEKK3 PB1 HTS | binding response (% of control), % at 10 µM | AID 1892, 2009; in the data active = binding response below about 16% or above about 210%; inactive = in between
MEKK2mut confirm = mutant MEKK2 PB1-MEK5 binding signal retest – biochemical, single concentration, multiplex bead flow cytometry, confirmation | shares compounds with MEKK3 PB1 HTS | Alexa488-MEK5 binding to MEKK2 mutant | percent response, % at 10 µM | hit rate 2% among 5,900 | AID 1893, 2009; in the data active = percent response mostly above about 71%, no sharp cut-off; inactive = mostly below about 38%;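 also: higher means compound restores mutant binding toward wildtype level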
MEKK3 confirm = MEKK3 wild-type PB1 binding to MEK5, inhibitors, confirmation, biochemical, bead multiplex flow cytometry, single concentration, wildtype; shares compounds with MEKK3 PB1 HTS; Alexa488-MEK5 binding to MEKK3; stronger effect = lower value; binding response (% of control), % at 10 µM; hit rate 1.8% among 5,900;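 active = binding response below 72% of control, or above a set upper limit, though filed actives all read lower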
Each line names hits and unclear results; the compound was inactive in the other large screens (follow-up assays come after a bar, where shown); [ ] = dose if it differs, or a comment. A selection: hits, their analogues and other compounds. The true share with any hit is near 4.1%.

Cc1ccc(-n2nc3c(N4CCC(C(=O)N5CCN(C)CC5)CC4)nnc(C)c3c2C)cc1	none
CC1(C)NC(=O)N(CN2C(=O)NC(C)(C)C2=O)C1=O	none
COC(=O)[C@@H](NC(=O)N1CCC(Cc2ccccc2)CC1)C(C)C	none
C#CC(=O)N(c1ccc(OC)c(OC)c1)C(C(=O)NC1CCCC1)c1cccs1 (centres undefined)	MEKK3 PB1 HTS 125.0 | MEKK2wt confirm inactive | MEKK2mut confirm inactive | MEKK3 confirm inactive
CCC1C(=O)N(C)CCc2ccccc21 (centres undefined)	none
O=C(NCC(c1ccco1)N1CCN(c2ccccc2)CC1)c1cccs1 (centres undefined)	none (no result: MEKK2 mut-MEK5, MEKK2wt PB1 HTS, MEKK3 PB1 HTS)
Nc1nc(Nc2ccc(Cl)cc2)nc2ccccc12	CHT inh -8.3
CCOC(=O)c1cn(Cc2ccccc2)nn1	MEKK3 PB1 HTS 131.0 | MEKK2wt confirm inactive | MEKK2mut confirm inactive | MEKK3 confirm inactive
O=C(NCC(c1ccco1)N1CCc2ccccc2C1)c1ccc([N+](=O)[O-])cc1 (centres undefined)	none (no result: MEKK2 mut-MEK5, MEKK2wt PB1 HTS, MEKK3 PB1 HTS)
Cc1cc(C(=O)NC2=NCCS2)c2ccccc2n1	MEKK3 PB1 HTS 132 | MEKK2wt confirm inactive | MEKK2mut confirm inactive | MEKK3 confirm inactive
O=C(Nc1nccs1)c1ncc(Cl)c(Cl)c1Cl	none
CC(C)(CO)NCC(O)Cn1cc(C=O)c2ccccc21 (centres undefined)	none
C#CCOCCOCCOCCNc1nc(N2CCN(C(=O)C(Cc3ccc(O)cc3)n3cc(C(N)CC(C)C)nn3)CC2)nc(N2CCN(C(=O)C(Cc3cc4ccccc4[nH]3)n3cc(C(N)Cc4ccc(O)cc4)nn3)CC2)n1 (centres undefined)	MEKK2 mut-MEK5 112, MEKK2wt PB1 HTS 258 | MEKK2wt confirm 221 | MEKK2mut confirm 86 | MEKK3 confirm inactive
COc1ccc(N2CCN(C(=O)CCCOc3cc(=O)n(C)c4ccccc34)CC2)cc1	none
CN(C)CCOc1ccc(/C(=C(/CCCl)c2ccccc2)c2ccccc2)cc1	MEKK2wt PB1 HTS 176 (no result: SUMO Mot1 rescue) | MEKK2wt confirm inactive | MEKK2mut confirm inactive | MEKK3 confirm inactive
CSc1nnc(NC(=O)c2cc(=O)c3cc(C)cc(C)c3o2)s1	none
CCOC(=O)C1(Cc2ccccc2C)CCCN(S(=O)(=O)CC)C1 (centres undefined)	none
CCCCN(CC)CCCNC(=O)c1ccc(CS(=O)(=O)c2c(Cl)cccc2Cl)o1	none
Cc1c(NC(=O)c2ccccc2F)c(=O)n(-c2ccccc2)n1C	MEKK2wt PB1 HTS 41.0[inhibitor], MEKK3 PB1 HTS 23.0[inhibitor] | MEKK2wt confirm inactive | MEKK2mut confirm inactive | MEKK3 confirm inactive
COc1cc2c(cc1OC)C(c1ccc(-c3ccc(Cl)c(Cl)c3)o1)=NCC2	MEKK2wt PB1 HTS 149 | MEKK2wt confirm inactive | MEKK2mut confirm inactive | MEKK3 confirm inactive
Cc1cc(C)c(NC(=O)C2CCCN2CCOC(=O)c2ccccc2)c(C)c1 (centres undefined)	MEKK3 PB1 HTS 142 | MEKK2wt confirm inactive | MEKK2mut confirm inactive | MEKK3 confirm inactive
Clc1ccc(-c2nnc(COc3ncnc4sccc34)o2)cc1	none
CC1Cc2ccccc2N1S(=O)(=O)c1cccs1 (centres undefined)	MEKK2wt PB1 HTS 8.0[inhibitor] | MEKK2wt confirm inactive | MEKK2mut confirm inactive | MEKK3 confirm inactive
COc1ccc(C(N)CCc2ccco2)cc1 (centres undefined)	MEKK2 mut-MEK5 27.0 | MEKK2wt confirm inactive | MEKK2mut confirm inactive | MEKK3 confirm inactive
COc1ccc(S(=O)(=O)N2CCCCCC2)cc1C(=O)N(C)CC(=O)Nc1cc(C)ccc1C	none
CCOc1ccccc1CN1CCN(Cc2c[nH]c3ccccc23)CC1CCO (centres undefined)	MEKK2wt PB1 HTS 134 | MEKK2wt confirm inactive | MEKK2mut confirm inactive | MEKK3 confirm inactive
CCOC(=O)c1c(NC(=O)C(=O)N/N=C/c2ccccc2O)sc2c1CCCCC2	MEKK3 PB1 HTS 137 | MEKK2wt confirm inactive | MEKK2mut confirm inactive | MEKK3 confirm inactive
CC1CCc2c(sc(/N=C/c3ccco3)c2C(N)=O)C1 (centres undefined)	none
CCOC(=O)/C(N=Nc1c(Br)cc(Br)cc1Br)=C(\C)O	MEKK3 PB1 HTS 126 | MEKK2wt confirm inactive | MEKK2mut confirm inactive | MEKK3 confirm inactive
N/N=c1\sc2ccccc2n1-c1ccccc1	none
Cc1cc(-c2nnnn2-c2cc(Cl)cc(Cl)c2)no1	MEKK3 PB1 HTS 131.0 | MEKK2wt confirm inactive | MEKK2mut confirm inactive | MEKK3 confirm inactive
O=C(CN1CCN(S(=O)(=O)c2ccc(F)cc2)CC1)Nc1ccc(F)cc1F	none
Cn1ccs/c1=N\C(=O)Nc1cccc(Cl)c1	none
O=C(/C=C/c1ccccc1)NCC1(c2ccccc2)CCOCC1	none
Oc1ccc(C23CC4CC(CC(C4)C2)C3)cc1O	SUMO Mot1 rescue 648
Cc1cc(S(=O)(=O)Nc2ccc(C(=O)NCCCN3CCCC3=O)cc2)ccc1F	none (no result: MEKK2 mut-MEK5, MEKK2wt PB1 HTS, MEKK3 PB1 HTS)
CCCCNC(=O)C(c1ccc(OCC(=O)OC)c(C(=O)OC)c1)N(CCc1c[nH]c2ccccc12)C(=O)CCCCCN1C(=O)NC(c2ccc(-c3ccccc3)cc2)C(C(=O)OCc2ccccc2)=C1C (centres undefined)	none (no result: CHT PAM, SUMO Mot1 rescue, CHT inh)
COc1cc(-c2nc(CN3CCN(c4ncccn4)CC3)c(C)o2)ccc1F	none
Oc1ccc2ccc3[nH]cnc3c2c1	MEKK2wt PB1 HTS 45[inhibitor], MEKK3 PB1 HTS 39[inhibitor] | MEKK2wt confirm inactive | MEKK2mut confirm inactive | MEKK3 confirm inactive
O=S(=O)([N-]c1nc2ccccc2nc1-[n+]1ccccc1)c1ccc(Cl)cc1	none
